Results as given in PubChem BioAssay AID1159580 (chemical genetic matrix, 2015).
About 2,000 (36%) of roughly 5,500 compounds were called active. Not shown: some 18% with an inconclusive outcome. No stated cut-off is given here; in the data, active means normalized growth mostly below about 0.91 (no sharp cut-off); inconclusive means no clear call, values can overlap the other calls; inactive means mostly above about 0.92. The list shows a part of the results.

Experiment: chemical genetic growth profiling, strain panel (AID 1159580);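 further: tested at 20 µM; growth read once vehicle control cultures reached saturation at 30 °C; 1 = growth at the plate median or of vehicle wells; lower values mean less growth of the strain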
Conditions: growth OD

Measured: normalized growth

C=C[C@H]1CN2CC[C@H]1C[C@H]2[C@H](O)c1ccnc2ccccc12
inactive: S. cerevisiae deletion strains, locus YJR075W, strain HOC1, hits give low values 1.02 | S. cerevisiae deletion strains, locus YKL009W, strain mrt4, hits give low values 1.01 | S. cerevisiae deletion strains, locus YKL068W, hits give low values 0.982 | S. cerevisiae deletion strains, locus YKL085W, strain MDH1 (second series), hits give low values 0.991 | S. cerevisiae deletion strains, locus YKL085W, strain MDH1, hits give low values 0.991 | S. cerevisiae deletion strains, locus YKL160W, strain elf1, hits give low values 0.989 | S. cerevisiae deletion strains, locus YKL190W, strain CNB1, hits give low values 0.986 | S. cerevisiae deletion strains, locus YKR001C, strain vps1, hits give low values 0.967 | S. cerevisiae deletion strains, locus YKR026C, strain gcn3, hits give low values 1 | S. cerevisiae deletion strains, locus YKR091W, strain srl3, hits give low values 1 | S. cerevisiae deletion strains, locus YLL001W, strain dnm1, hits give low values 0.972 | S. cerevisiae deletion strains, locus YLL026W, hits give low values 0.994 | S. cerevisiae deletion strains, locus YLL041C, strain sdh2, hits give low values 1 | S. cerevisiae deletion strains, locus YLR027C, strain aat2, hits give low values 1 | S. cerevisiae deletion strains, locus YLR039C, strain RIC1, hits give low values 0.99 | S. cerevisiae deletion strains, locus YLR058C, strain SHM2, hits give low values 1 | S. cerevisiae deletion strains, locus YLR102C, strain apc9, hits give low values 0.976 | S. cerevisiae deletion strains, locus YLR113W, strain HOG1, hits give low values 0.941 | S. cerevisiae deletion strains, locus YLR221C, strain rsa3, hits give low values 0.989 | S. cerevisiae deletion strains, locus YLR258W, strain gsy2, hits give low values 1.01 | S. cerevisiae deletion strains, locus YLR262C, strain YPT6 (second series), hits give low values 0.975 | S. cerevisiae deletion strains, locus YLR262C, strain YPT6, hits give low values 0.966 | S. cerevisiae deletion strains, locus YLR268W, strain sec22, hits give low values 0.981 | S. cerevisiae deletion strains, locus YLR320W, strain mms22, hits give low values 0.999 | S. cerevisiae deletion strains, locus YLR330W, strain CHS5, hits give low values 1 | S. cerevisiae deletion strains, locus YLR342W, strain FKS1 (second series), hits give low values 0.995 | S. cerevisiae deletion strains, locus YLR342W, strain FKS1, hits give low values 0.985 | S. cerevisiae deletion strains, locus YLR357W, strain rsc2, hits give low values 0.986 | S. cerevisiae deletion strains, locus YLR370C, strain arc18, hits give low values 0.995 | S. cerevisiae deletion strains, locus YLR371W, strain rom2, hits give low values 0.967 | S. cerevisiae deletion strains, locus YLR384C, strain iki3, hits give low values 0.988 | S. cerevisiae deletion strains, locus YLR418C, strain cdc73, hits give low values 1.03 | S. cerevisiae deletion strains, locus YML016C, strain PPZ1, hits give low values 1.01 | S. cerevisiae deletion strains, locus YML032C, strain rad52, hits give low values 0.97 | S. cerevisiae deletion strains, locus YML120C, strain ndi1, hits give low values 0.992 | S. cerevisiae deletion strains, locus YML124C, strain tub3, hits give low values 0.975 | S. cerevisiae deletion strains, locus YMR058W, strain fet3, hits give low values 0.983 | S. cerevisiae deletion strains, locus YMR078C, strain ctf18, hits give low values 0.965 | S. cerevisiae deletion strains, locus YMR125W, strain sto1, hits give low values 1 | S. cerevisiae deletion strains, locus YMR129W, hits give low values 1 | S. cerevisiae deletion strains, locus YMR205C, strain PFK2, hits give low values 1 | S. cerevisiae deletion strains, locus YMR223W, strain ubp8, hits give low values 0.978 | S. cerevisiae deletion strains, locus YMR231W, strain pep5, hits give low values 0.995 | S. cerevisiae deletion strains, locus YMR263W, strain SAP30, hits give low values 0.987 | S. cerevisiae deletion strains, locus YMR307W, strain GAS1, hits give low values 0.986 | S. cerevisiae deletion strains, locus YNL067W, strain RPL9B, hits give low values 1.01 | S. cerevisiae deletion strains, locus YNL071W, strain lat1, hits give low values 1 | S. cerevisiae deletion strains, locus YNL128W, strain TEP1, hits give low values 1.03 | S. cerevisiae deletion strains, locus YNL153C, strain GIM3, hits give low values 1.01 | S. cerevisiae deletion strains, locus YNL183C, strain NPR1, hits give low values 0.927 | S. cerevisiae deletion strains, locus YNL209W, strain ssb2, hits give low values 1.01 | S. cerevisiae deletion strains, locus YNL233W, strain BNI4, hits give low values 0.999 | S. cerevisiae deletion strains, locus YNL248C, strain rpa49, hits give low values 1.02 | S. cerevisiae deletion strains, locus YNL250W, strain rad50, hits give low values 0.989 | S. cerevisiae deletion strains, locus YNL271C, strain bni1, hits give low values 0.993 | S. cerevisiae deletion strains, locus YNL298W, strain CLA4, hits give low values 0.98 | S. cerevisiae deletion strains, locus YNL307C, strain MCK1, hits give low values 0.981 | S. cerevisiae deletion strains, locus YNL322C, strain KRE1 (second series), hits give low values 0.99 | S. cerevisiae deletion strains, locus YNL322C, strain KRE1, hits give low values 1 | S. cerevisiae deletion strains, locus YNR049C, strain mso1, hits give low values 1 | S. cerevisiae deletion strains, locus YNR052C, strain pop2, hits give low values 0.959 | S. cerevisiae deletion strains, locus YOL006C, strain TOP1, hits give low values 1.07 | S. cerevisiae deletion strains, locus YOL012C, strain htz1 0.823 | S. cerevisiae deletion strains, locus YOL147C, strain pex11, hits give low values 0.971 | S. cerevisiae deletion strains, locus YOR001W, strain rrp6, hits give low values 0.978 | S. cerevisiae deletion strains, locus YOR061W, strain CKA2, hits give low values 1.01 | S. cerevisiae deletion strains, locus YOR069W, strain VPS5, hits give low values 1.01 | S. cerevisiae deletion strains, locus YOR070C, strain gyp1, hits give low values 1 | S. cerevisiae deletion strains, locus YOR080W, strain dia2, hits give low values 0.99 | S. cerevisiae deletion strains, locus YOR083W, strain WHI5, hits give low values 0.948 | S. cerevisiae deletion strains, locus YOR106W, strain vam3, hits give low values 0.994 | S. cerevisiae deletion strains, locus YOR136W, strain idh2, hits give low values 0.973 | S. cerevisiae deletion strains, locus YOR144C, strain elg1, hits give low values 0.972 | S. cerevisiae deletion strains, locus YOR184W, strain ser1, hits give low values 0.977 | S. cerevisiae deletion strains, locus YOR231W, strain MKK1, hits give low values 0.972 | S. cerevisiae deletion strains, locus YOR265W, strain rbl2, hits give low values 0.994 | S. cerevisiae deletion strains, locus YOR270C, strain vph1, hits give low values 1.02 | S. cerevisiae deletion strains, locus YOR290C, strain snf2, hits give low values 0.996 | S. cerevisiae deletion strains, locus YOR316C, strain cot1, hits give low values 0.984 | S. cerevisiae deletion strains, locus YPL051W, strain arl3, hits give low values 1 | S. cerevisiae deletion strains, locus YPL055C, strain LGE1, hits give low values 1.01 | S. cerevisiae deletion strains, locus YPL078C, strain atp4, hits give low values 0.99 | S. cerevisiae deletion strains, locus YPL106C, strain sse1, hits give low values 0.994 | S. cerevisiae deletion strains, locus YPL240C, strain hsp82, hits give low values 1.01 | S. cerevisiae deletion strains, locus YPL241C, strain CIN2, hits give low values 0.992 | S. cerevisiae deletion strains, locus YPL256C, strain CLN2, hits give low values 0.97 | S. cerevisiae deletion strains, locus YPR119W, strain clb2, hits give low values 0.98 | S. cerevisiae deletion strains, locus YPR141C, strain kar3, hits give low values 0.983 | S. cerevisiae deletion strains, locus YPR163C, strain tif3, hits give low values 0.977 | S. cerevisiae deletion strains, locus YPR167C, strain met16, hits give low values 0.989 | S. cerevisiae deletion strains, strain wtn01, hits give low values 0.976 | S. cerevisiae strains, strain wild type, hits give low values 1
